# Compound activity from PubChem BioAssay.
# This is a sample that favours compounds with a hit; in the whole collection about 22% have one here.
# Shiga inhibitor: inhibitors of Shiga toxin in Vero cells; hit rate 9.2% among 290,000; inhibition, % at 38.7 µM; Vero cells, Shiga toxin protein synthesis inhibition reporter; in the data active means inhibition mostly above about 28%, no sharp cut-off; inactive means mostly below about 43%; further: 0% is about no effect
# Pf growth 48h: inhibits P. falciparum growth in the first generation, 48 h. P. falciparum luciferase growth in erythrocytes, 48 h. Potency, µM (highest dose often 28.7 µM), without a hit: at the top dose activity change, negative = inhibition, hits mostly inhibitors. hit rate 5.9% among 310,000; further: potency means the concentration at half of the fitted maximal effect; on the % scale 0 is the no-effect control and ±100 the full control effect
#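 Parasite viability was followed by luminescence of a genomically integrated firefly luciferase. Cultures held 0.1% parasitemia at 2% hematocrit (final), incubated under 5% CO2 at 37 C.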
# Pf growth 96h: P. falciparum growth inhibition at 96 hours; hit rate 6.9% among 320,000; P. falciparum luciferase reporter growth, 96 h; AID 504834; Potency, µM (titrated, usually from 28.7 µM), for the others: top-dose activity change, negative = inhibition, usual class: inhibitors; further: potency means the concentration at half of the fitted maximal effect; on the % scale 0 is the no-effect control and ±100 the full control effect
#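 Delayed-death screen, second-generation endpoint: infected erythrocytes, 2% hematocrit, 0.05% parasitemia final; 96 hours at 37 C, 5% CO2; luciferase detection reagent; luminescence decrease equals reduced growth.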
# Cycloheximide cs: affects cycloheximide protein synthesis inhibition readout, counter-screen. cell reporter, cycloheximide protein synthesis inhibition counterscreen. max response, %. hit rate 12% among 300,000. AID 2314; in the data active means max response mostly above about 13%, no sharp cut-off; inactive means mostly below about 14%; further: read at 38.3 µM for the half of the compounds with a filed dose; 0% is about no effect
# LmPK inh: LmPK (Leishmania mexicana) enzyme inhibition | Potency, µM (doses to about 57.5 µM), without a hit: top-dose activity change, negative = inhibition, actives largely listed as inhibitors | AID 1721 | Q27686 | hit rate 0.37% among 290,000 | purified LmPK, Kinase-Glo ATP luminescence, 1 h; further: potency means the concentration at half of the fitted maximal effect; on the % scale 0 is the no-effect control and ±100 the full control effect
# Target sequence (Q27686 whole entry, looked up): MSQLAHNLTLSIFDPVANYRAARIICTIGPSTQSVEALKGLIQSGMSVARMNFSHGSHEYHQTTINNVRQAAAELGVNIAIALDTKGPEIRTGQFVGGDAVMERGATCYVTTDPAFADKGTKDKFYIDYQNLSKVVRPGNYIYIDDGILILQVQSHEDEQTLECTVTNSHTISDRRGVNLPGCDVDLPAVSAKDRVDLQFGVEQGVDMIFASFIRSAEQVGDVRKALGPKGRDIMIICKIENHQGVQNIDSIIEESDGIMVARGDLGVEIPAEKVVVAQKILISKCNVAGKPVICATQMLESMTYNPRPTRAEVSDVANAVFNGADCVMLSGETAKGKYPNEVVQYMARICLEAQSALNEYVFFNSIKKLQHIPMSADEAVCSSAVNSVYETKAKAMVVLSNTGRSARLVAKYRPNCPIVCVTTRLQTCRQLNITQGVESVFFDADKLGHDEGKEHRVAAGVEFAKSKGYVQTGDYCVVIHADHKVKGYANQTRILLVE
#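 ATP generated from ADP (0.1 mM) and PEP (0.5 mM) by 0.1 nM LmPK over 1 h at room temperature (pH 7.2 imidazole buffer) was detected by coupled luciferase luminescence. Values were normalized to uninhibited and no-enzyme wells.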
# The depositor's hits bear a star; i = inactive; ? = inconclusive; . = not tested or not shown; [ ] = remark or other dose. Unless noted, the call rests on the fitted dose curve; in most records, active means well fitted inhibition curve with a large enough effect; inconclusive means small, poorly fitted or top-dose-only effect, or another doubt; inactive means no such curve, though single readings can be large or run the other way.
SMILES,Shiga inhibitor,Pf growth 48h,Pf growth 96h,Cycloheximide cs,LmPK inh
COc1cc(C(=O)Nc2cc3c(cc2N2CCCCC2)n(C)c(=O)n3C)cc(OC)c1OC,-2.5,?,?,8.3,1.0%
COc1ccc(/C=C/C(=O)c2ccc3ccccc3c2O)cc1CN1CCOCC1,-3.6,-12.9%,11.7µM*,0.7,2.0%
CC(=O)Nc1nnc(S(=O)(=O)N2CCN(c3ccc(Cl)cc3[N+](=O)[O-])CC2)s1,18.5,10.5%,-2.6%,-8.8,-12.0%
Cc1nn(C2CCS(=O)(=O)C2)c(C)c1C=O (centres undefined),-13.5,28.9%,19.6%,-2.9,-1.4%
CC(=O)c1ccc(NC(=O)Nc2ccc(Cl)cc2)cc1,104.6*,.,?,34.2*,1.4%
Brc1ccccc1-n1nnc(-c2nccs2)n1,76.7*,281.1%,77.6%,48.8*,-24.0%
CN(C)c1ccc(-c2nc3ccccc3n2C)cc1,15.1,-76.2%,?,24.2*,12.6µM*
O=C(c1cc(COc2cccc(C(F)(F)F)c2)on1)N1CCC(Oc2cccnc2)CC1,2.9,-15.3%,54.3%,14.4,-3.2%
O=C(COc1ccccc1Cl)Nc1ccc2[nH]c(=O)[nH]c2c1,.,5.7%,56.0%,.,.
Cn1c(N)c(C(=O)Nc2c(Cl)cccc2Cl)sc1=S,10.2,?,?,-1.8,5.2%
Cc1ccc(OCc2ccc(C(=O)N3CCCC3)o2)cc1C,75.8*,?,-4.4%,34.3*,1.9%
Cn1cc(C(=O)N2CCc3ccccc32)cn1,49.1*,97.3%,84.8%,22.5*,-11.5%
CCOCCn1c(C(C)O)nc2ccccc21 (centres undefined),-9.6,25.1%,3.7µM*,10.7,6.7%
CCOP(=O)(OCC)C(NC(=O)Nc1ccc(Cl)cc1)c1ccccc1 (centres undefined),-19.4,?,-16.5%,-0.2,7.0%
COc1ccc(N2Cc3cccc(C(=O)NC(C)CCc4ccco4)c3C2=O)cc1 (centres undefined),14.7,.,11.7µM*,-0.4,2.0%
CCc1cc(C(=O)OC)c(NC(=O)CSc2nccn2C)s1,-33.5,-17.3%,?,-0.3,-10.4%
Cc1coc2cc3oc(=O)c4c(c3cc12)CCC4,11.5,16.1%,.,-4.9,-7.5%
CC(=O)Nc1nonc1NC(=O)COc1ccccc1,-9.0,?,-10.0%,-4.7,5.5%
COc1ccnc(N=CNOCc2cccc(C(F)(F)F)c2)c1C#N,-4.4,8.4%,14.7µM*,0.7,-2.7%
COc1cc2c3nnc(-c4ccc(F)cc4)c-3cn(Cc3ccccc3)c2cc1OC,12.5,?,0.415µM*,0.8,-1.4%
COCCNC(=S)N/N=C(\C)c1ccccc1F,18.5,?,9.28µM*,-1.3,5.6%
Cn1c(=O)oc2cc(S(=O)(=O)NCCC(=O)N3CCN(c4ccccc4)CC3)ccc21,8.0,?,13.1µM*,3.2,3.0%
COc1ccccc1CN=C1NC(=O)C(CC(=O)Nc2ccc(C(C)=O)cc2)S1 (centres undefined),8.5,-17.8%,4.7%,2.7,9.3%
CC1CCN(C(=O)CCC(=O)Nc2nnc(C3CCCCC3)s2)CC1,-10.3,-23.1%,-23.1%,-1.0,3.6%
COc1ccc2c(c1)CCc1cc(C(=O)O)sc1-2,-2.9,95.4%,56.5%,6.2,-9.7%
SMILES,Shiga inhibitor,Pf growth 48h,Pf growth 96h,Cycloheximide cs,LmPK inh
Cc1ccc(S(=O)(=O)N2CCC(C(=O)Nc3cc(C(F)(F)F)ccc3N3CCOCC3)CC2)cc1C,.,?,9.28µM*,.,.
Cn1c(=O)oc2cc(S(=O)(=O)NCCC(=O)N3CC=C(c4ccccc4)CC3)ccc21,-9.1,?,-8.1%,12.1,0.2%
Cc1coc2c1C(=O)C(=O)c1c-2ccc2c1CCCC2(C)C,38.9*,?,?,23.7*,0.9%
COc1ccc(O)c(-c2cc(C(F)(F)C(F)F)nc(-c3ccccc3)n2)c1,18.0,13.1µM*,2.94µM*,-1.2,0.0%
COc1ccc(C2C(C(=O)c3cccs3)=C(O)C(=O)N2c2cccc(C)n2)cc1 (centres undefined),34.6,8.1%,30.1%,8.4,3.6%
Cc1cc(=O)n(CCO)c(O)c1C#N,-6.6,13.3%,10.8%,-1.5,-7.6%
CCOc1cc(CNCCO)cc(Br)c1OCc1ccccc1Cl,-18.3,10.4µM*,11.7µM*,-3.4,-1.5%
CCN1CCN(C(=S)NC(=O)c2cccs2)CC1,-14.2,?,-24.4%,-2.1,1.1%
CC(=O)Nc1ccc(OCc2ccc3c(c2)OCO3)cc1,166.6*,64.6%,0.0%,46.4*,-12.9%
CCOC(=O)c1cnc2c(-c3ccc(Cl)cc3)cnn2c1C,31.9,83.6%,?,14.1*,-3.2%
Cc1cccc(CNC(=O)c2ccc(NC(=O)C3=CSCCO3)cc2)c1,38.3,23.6%,?,40.0*,1.7%
O=c1c2cn[nH]c2nc(SCc2c(F)cccc2F)n1-c1ccc(Cl)cc1,-16.0,-19.3%,0.0%,-2.5,4.7%[11.5 µM]
COc1ccc(/C=C/C(O)=C2/C(=O)N(C)C3(C)CC2c2ccccc2O3)cc1 (centres undefined),-2.2,13.1µM*,0.0%,-3.3,1.7%
N=c1c2c(n(Cc3ccc([N+](=O)[O-])cc3)c3c1CCC3)CCCC2,-10.3,?,10.4µM*,-2.5,-0.7%
COc1ccc(-n2cnc3ccccc3c2=O)c([N+](=O)[O-])c1,-5.9,7.9%,-11.2%,1.5,-7.1%
CS(=O)(=O)Nc1cccc2[nH]ncc12,-0.9,0.0%,13.7%,-3.1,-3.2%
O=C(CCN1C(=O)C2C3CCC(C3)C2C1=O)OCC(=O)c1cccc([N+](=O)[O-])c1 (centres undefined),11.0,-2.8%,7.8%,-1.0,-0.9%
CCOC(=O)C1CC(c2ccc(Cl)cc2)=NNC1=O (centres undefined),-8.4,?,25.5%,0.4,-4.4%
CN(C)S(=O)(=O)c1ccc(Cl)c(NC(=O)CSc2nc3ccccc3c(=O)n2CCCN2CCOCC2)c1,7.0,?,10.4µM*,-5.2,-1.6%
O=C(N/N=C/c1c[nH]c2ccccc12)c1cccc(Cl)c1,46.2*,16.7%,?,46.8*,-6.6%
CCN(C(=O)c1cccnc1SC)C12CC3CC(CC(C3)C1)C2,13.2,4.6%,-15.8%,-5.4,-6.4%
CSc1nc(NCc2ccco2)c2c3c(sc2n1)CN(C)CC3,-13.2,2.94µM*,-2.7%[5.75 µM],-2.6,-1.1%
O=C(Nc1ccc(F)cc1)Nc1cccnc1,22.7,19.9%,31.5%,-3.2,3.4%
CN(C)CCCN(C(=O)CCSc1ccccc1)c1nc2cc3c(cc2s1)OCO3,-3.8,?,57.4%,3.2,9.7%
CC(=O)Nc1cccc(C(=O)N/N=C/c2c[nH]c3ccccc23)c1,39.3,25.4%,2.33µM*,12.6*,-1.1%
Nc1nc(N)nc(-c2cc([N+](=O)[O-])ccc2O)n1,.,-16.8%,2.08µM*,.,.
O=C(NC(=S)NNC(=O)c1cc2ccccc2cc1O)c1ccco1,13.8,?,?,6.7,4.3%
CCCCn1c(=O)[nH]c(=O)c2c1nc(-c1cc3c(cc1Br)OCO3)n2C,-5.1,?,?,11.2,2.2%
